Test results reported in the supplement of paper PMC13380429.
Unmarked numbers belong to inactive results.

What follows are compounds tested on Vero E6 infected with SARS-CoV-2 (assay: SARS-CoV-2 infection rate relative to infected DMSO; higher = more infection, active = 60 or less). Settings: 24 h.

SMILES | SARS-CoV-2 infection rate [%]
N#Cc1cc2c(OCC(O)CN3CCN(C(c4ccccc4)c4ccccc4)CC3)cccc2[nH]1 (stereo not given) (0.833333 µM) | 75
CCN(Cc1ccncc1)C(=O)C(CO)c1ccccc1 (stereo not given) [tropicamide] (10 µM) | 104
CCc1c2c(nc3ccc(OC(=O)N4CCC(N5CCCCC5)CC4)cc13)-c1cc3c(c(=O)n1C2)COC(=O)[C@]3(O)CC [irinotecan] (0.833333 µM) | 98
COc1cc2c(cc1-c1c(C)noc1C)ncc1[nH]c(=O)n([C@H](C)c3ccccn3)c12 (10 µM) | 112
CCOC(=O)c1cc(C#N)c(N2CCC(C(=O)NS(=O)(=O)Cc3ccccc3)CC2)nc1C (10 µM) | 108
CC[C@@]1(O)C(=O)OCc2c1cc1n(c2=O)Cc2c-1nc1cc(F)c(C)c3c1c2[C@@H](N)CC3 [exatecan-mesylate] (0.833333 µM) | 110
COC(=O)C1=C(C)NC(C)=C(C(=O)OCCN2CCN(C(c3ccccc3)c3ccccc3)CC2)C1c1cccc([N+](=O)[O-])c1 (stereo not given) [manidipine] (10 µM) | 91
CCN(CC)CCN(Cc1ccc(-c2ccc(C(F)(F)F)cc2)cc1)C(=O)Cn1c(SCc2ccc(F)cc2)nc(=O)c2c1CCC2 [darapladib] (0.833333 µM) | 106
O=C1C[C@@H](c2ccc(O)cc2)Oc2cc(O)ccc21 (10 µM) | 110
Cc1cc(NC(=O)C2=C(O)c3ccccc3S(=O)(=O)N2C)no1 [isoxicam] (10 µM) | 108
